DT40 TDP1 no CPT: qHTS for Inhibitors of human tyrosyl-DNA phosphodiesterase 1 (TDP1): qHTS in cells in absence of CPT | DT40 Tdp1-/- hTDP1 cells, no CPT, ATP luminescence, 48 h | Potency, µM (highest dose often 46.2 µM), without a hit: top-dose activity change, negative = growth inhibition, most hits filed as inhibitors | 15% of 420,000 active; further: potency means the concentration at half of the fitted maximal effect; nearly all actives have a fitted effect of over 55% in size
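No-CPT arm: Tdp1-/-;hTDP1 DT40 cells (400/well) plus compounds, incubated ≥48 hr at 37 °C. Readout CellTiter-Glo luminescence.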
HT1080NT lethal: kills 2HG-producing HT-1080-NT fibrosarcoma cells; 1.6% of 360,000 active; HT-1080-NT fibrosarcoma viability, CellTiter-Glo ATP luminescence, 48 h; Potency, µM (top dose mostly 46.1 µM), for inactives: at the highest dose activity, negative = less viability, most hits filed as cytotoxic;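 further: NT is the 2HG producing partner of a matched IDH1 knockdown line; potency means the concentration at half of the fitted maximal effect; 0% = DMSO-treated cells and -100% = media-only wells without cells; nearly all actives have a fitted effect of over 55% in size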
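Luminescent CellTiter-Glo readout after 48 hours of compound exposure at 37 degrees C defined viability of HT-1080-NT cells. Activity was normalized to DMSO wells and cell-free media wells; concentration-response curves were fitted and assigned curve classes.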
DT40 TDP1 CPT: DT40-hTDP1 cell growth loss with CPT | Potency, µM (series often up to 46.2 µM), for inactives: at the highest dose activity change, negative = growth inhibition, hits mostly inhibitors | 12% of 420,000 active | chicken DT40 Tdp1-/-;hTDP1 cells + 20 nM CPT, ATP luminescence, 48 h; further: potency means the concentration at half of the fitted maximal effect; nearly all actives have a fitted effect of over 55% in size
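Chicken DT40 Tdp1-/- cells stably complemented with human TDP1 were seeded at 400 cells/well in medium containing 20 nM camptothecin, exposed to pin-transferred compounds, and grown at 37 °C for at least 48 hr. Viability was read as ATP luminescence.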
HT1080 IDH1KD tx: HT-1080 IDH1 knockdown cell toxicity (counter line). HT-1080 IDH1 knockdown viability, ATP luminescence, 48 h. Potency, µM (highest dose often 46.1 µM), without a hit: top-dose activity, negative = toxicity, actives largely listed as cytotoxic. 2% of 360,000 active;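 further: potency means the concentration at half of the fitted maximal effect; 0% = DMSO wells and -100% = cell-free medium wells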
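HT-1080-IDH1KD cells (IDH1 knocked down), 750/well in RPMI with 5% FBS, treated with compound 48 h at 37 degrees C. Viability by CellTiter-Glo luminescence, normalised to DMSO and no-cell wells; concentration-response curves classed.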
IL1B secr inh: inflammasome signaling inhibition, IL-1 beta readout; THP-1 LPS/ATP IL-1B secretion, AlphaLISA, 16 h; active compounds read low; activity change, % at 57.5 µM; 4.7% of 360,000 active; in the data active means activity change below about -50%; inconclusive means mostly about -30% to -49%
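THP-1 cells pretreated 1 hr with compounds (up to 57.5 uM final), then stimulated with LPS (250 ng/mL final) plus ATP (1.25 mM final); secreted IL-1B measured by AlphaLISA after 16 hr, decreased signal indicating inhibition.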
* marks the source's active call; other numbers are inactive results; i = inactive; ? = inconclusive; nt = no result shown. Shown are actives, neighbours in structure and some others; about 19% of the full set was active somewhere. Unless noted, the call rests on the fitted dose curve; in most records, active means well fitted curve in the direction sought with a large enough effect; inconclusive means small, poorly fitted or top-dose-only effect, or another doubt; inactive means no such curve, though single readings can be large; an effect the other way counts as inactive or inconclusive. Unless noted, on the % scale 0 is the no-effect control and ±100 the full control effect.

SMILES	DT40 TDP1 no CPT	HT1080NT lethal	DT40 TDP1 CPT	HT1080 IDH1KD tx	IL1B secr inh
O=[N+]([O-])c1cc(/C=N/Nc2nc3ccccc3[nH]2)c(O)cc1O	4.6µM*	?	4.6µM*	7.3µM*	61
CCOc1ncccc1C(=O)OCC(=O)Nc1nnc(-c2ccccc2)o1	23µM*	0%	?	-3%	9
O=[N+]([O-])c1cccnc1S(=O)(=O)c1ccccc1	0.82µM*	12µM*	0.92µM*	18µM*	-97*
NCCCn1c(C(=O)c2cc(Cl)c(N)c(Cl)c2)c2ccc([N+](=O)[O-])cc2[n+]1[O-]	0.52µM*	?	0.65µM*	-21%	0
Cc1ccc(-c2nnc(Nc3ccccc3)c3ccccc23)cc1S(=O)(=O)NCC1CCCO1 (stereo unspecified)	16µM*	-19%	26µM*	-20%	-62*
C=CC[C@@H](Cc1ccc(F)cc1)C(=O)OC[C@H]1CCCN1C(=O)[C@@H](CC=C)CC(=O)N(CCO)Cc1ccccc1	13µM*	-18%	15µM*	-28%	-56*
Cc1nc(N2CCCCC2)c2c(C)c(C(=O)Nc3ccc4c(c3)OCCO4)sc2n1	4.1µM*	-4%	?	-3%	nt
O=C(c1ccc2[nH]c(=O)c(=O)[nH]c2c1)N1CCc2ccccc21	-3%	4%	18%	-2%	36
Cc1[nH]c(C)c(S(=O)(=O)NCC(C)c2ccccc2)c1C(=O)N1CCCCC1 (stereo unspecified)	-2%	0%	-3%	13%	-24
Cc1ccc(OCC(=O)Nc2nnc(S(=O)(=O)N3CCC(C)CC3)s2)cc1	-26%	10%	-4%	8%	4
O=C(Cn1cc(S(=O)(=O)Cc2cccc(Cl)c2)c2ccccc21)Nc1ccccc1C(F)(F)F	?	nt	13µM*	nt	nt
O=C(COCc1cc(-c2cccs2)on1)Nc1ccc(OC(F)(F)F)cc1	-19%	nt	-18%	nt	nt
O=C(CN1CCN(S(=O)(=O)c2ccc(Cl)cc2)CC1)Nc1ccc2c(c1)OCCO2	15µM*	-7%	?	-6%	-5
C=CCN(C(=O)COc1ccccc1)c1nnc(-c2ccncc2)s1	-29%	5%	-4%	6%	2
COc1ccc(CN2CC(=O)N(c3ccccc3OC)C2=S)cc1OC	-16%	0%	-27%	-6%	25
COC(=O)c1ccc2c(=O)[nH]c(COC(=O)c3[nH]c(C)c(C(C)=O)c3C)nc2c1	16µM*	-12%	?	-17%	32
CC1(C(=O)NS(=O)(=O)c2cccc(Cl)c2)CCN1C(=O)Cc1ccc(Cl)cc1Cl (stereo unspecified)	-13%	-2%	-10%	-2%	-19
COc1cc(CC(=O)Nc2cccc(SC)c2)cc(OC)c1OC	10µM*	-18%	?	-29%	7
O=C(CN(c1ccc(Cl)c(C(F)(F)F)c1)S(=O)(=O)c1ccccc1)N1CCc2ccccc2C1	16µM*	nt	?	nt	nt
CCCCCC(CC(=O)O)C(=O)O (stereo unspecified)	1%	nt	-6%	nt	nt
CCOC(=O)c1cc(/C(C)=N/OC(=O)c2ccc(C(C)(C)C)cc2)on1	16µM*	2%	?	8%	16
COc1cc2ccc(NC(C)=O)cc2cc1OC	-6%	-2%	-28%	-7%	-7
Cc1cccc(N2C(=NC(=O)c3ccccc3)SC3CS(=O)(=O)CC32)c1 (stereo unspecified)	2%	-1%	-12%	-5%	-7
COc1cc(CCCN2C(N)=NC[C@@H]2Cc2ccc(O)cc2)cc(OC)c1OC	-11%	11%	-5%	-1%	-1
Clc1ccc(-c2noc(CSc3nnc(Cc4cccs4)n3-c3ccccc3)n2)cc1	?	-3%	?	-10%	0
Cc1nc(N2CCOCC2)c2c(C(=O)N3CCN(c4ccc(Cl)cc4)CC3)c(C)oc2n1	-16%	nt	-29%	nt	nt

Screening data as filed in PubChem.
